According to PubChem BioAssay:
Active and inactive are the calls of the source.

Tests used:
[1] = system: PRMT1 (protein arginine N-methyltransferase 1); assay: PRMT1 binders on small-molecule microarrays, primary screen, biochemical, small-molecule microarray, 635 nm fluorescence (AID 1088); settings: small-molecule microarray binding, higher = more signal;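 also: binding of Prmt1 protein to compounds spotted on small-molecule microarray slides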
[2] = yeast growth modulation, basal conditions, primary screen, YJM789 clinical isolate, OD600, 24 h (AID 1089);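 also: growth of clinical yeast isolate S. cerevisiae YJM 789 seeded 1000 cells per well; test concentration not given here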; settings: S. cerevisiae YJM789 growth, higher = more signal, called active from +8 up or from −8 down
[3] = fission yeast growth modulation, primary screen, strain 972, OD600, 24 h, no modulator (AID 1090);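 also: basal condition with compound alone and no growth modifier present; test concentration not given here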; settings: S. pombe 972 growth, higher = more signal, called active from +8 up or from −8 down
[4] = S. cerevisiae growth modulation with rapamycin, primary screen, strain BY4716, OD600, 96 h (AID 1091); settings: higher = more signal, called active from +8 up or from −8 down; also: test concentration not given here
[5] = target: Torsin-1A-interacting protein 2 (Homo sapiens) (UniProt Q8NFQ8); assay: LULL1 binders on small-molecule microarray, primary screen, cell lysate, human LULL1 lysate, 635/667 nm fluorescence (AID 1092); settings: hLULL1 lysate binding, 635 nm fluorescence, higher = more signal;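 also: probe is lysate of COS7 cells overexpressing human LULL1; score merges per-feature 667 nm fluorescence with signal-to-noise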
Torsin-1A-interacting protein 2 (Homo sapiens), sequence (Q8NFQ8 whole entry, looked up): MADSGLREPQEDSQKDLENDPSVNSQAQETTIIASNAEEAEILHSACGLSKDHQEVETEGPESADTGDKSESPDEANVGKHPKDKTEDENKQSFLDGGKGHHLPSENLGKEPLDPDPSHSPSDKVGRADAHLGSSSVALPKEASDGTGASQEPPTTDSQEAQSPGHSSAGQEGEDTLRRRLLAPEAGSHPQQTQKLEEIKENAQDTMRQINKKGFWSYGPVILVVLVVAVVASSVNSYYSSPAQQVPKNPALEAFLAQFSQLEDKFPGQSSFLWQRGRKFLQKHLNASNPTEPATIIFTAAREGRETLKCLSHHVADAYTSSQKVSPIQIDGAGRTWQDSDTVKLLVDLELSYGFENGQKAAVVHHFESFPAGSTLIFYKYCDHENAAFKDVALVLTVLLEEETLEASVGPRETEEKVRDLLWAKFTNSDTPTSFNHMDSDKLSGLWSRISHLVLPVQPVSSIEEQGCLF

[6] = E. coli growth modulation, two-sided OD650, primary screen, E. coli filamentation project, strain DRC41, 24 h (AID 1093); settings: OD650, 24 h, higher = more signal, called active from +8 up or from −8 down;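 also: MC1000 strain lacking acrAB efflux and sulA so SOS filamentation is blocked; test concentration not given here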
[7] = small-molecule microarray binders of probe aLefty2, primary screen, biochemical, biotinylated probe, 635/667 nm fluorescence (AID 1094); settings: higher = more signal;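 also: score merges spot fluorescence near 667 nm with spot signal-to-noise ratio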
[8] = system: Noggin (protein binding on small-molecule microarray); assay: Noggin binders on small-molecule microarray, primary screen, biochemical, 635/667 nm fluorescence (AID 1095); settings: 635 nm fluorescence, higher = more signal;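 also: score merges 667 nm feature fluorescence with signal to noise over triplicate slides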
[9] = target: Neurogenic locus notch homolog protein 3 (Homo sapiens) (UniProt Q9UM47); assay: NOTCH3 binders on small-molecule microarray, primary screen, biochemical, 635/667 nm fluorescence (AID 1096); settings: NOTCH3 binding, 635 nm fluorescence, higher = more signal
Neurogenic locus notch homolog protein 3 (Homo sapiens), sequence (Q9UM47 whole entry, looked up): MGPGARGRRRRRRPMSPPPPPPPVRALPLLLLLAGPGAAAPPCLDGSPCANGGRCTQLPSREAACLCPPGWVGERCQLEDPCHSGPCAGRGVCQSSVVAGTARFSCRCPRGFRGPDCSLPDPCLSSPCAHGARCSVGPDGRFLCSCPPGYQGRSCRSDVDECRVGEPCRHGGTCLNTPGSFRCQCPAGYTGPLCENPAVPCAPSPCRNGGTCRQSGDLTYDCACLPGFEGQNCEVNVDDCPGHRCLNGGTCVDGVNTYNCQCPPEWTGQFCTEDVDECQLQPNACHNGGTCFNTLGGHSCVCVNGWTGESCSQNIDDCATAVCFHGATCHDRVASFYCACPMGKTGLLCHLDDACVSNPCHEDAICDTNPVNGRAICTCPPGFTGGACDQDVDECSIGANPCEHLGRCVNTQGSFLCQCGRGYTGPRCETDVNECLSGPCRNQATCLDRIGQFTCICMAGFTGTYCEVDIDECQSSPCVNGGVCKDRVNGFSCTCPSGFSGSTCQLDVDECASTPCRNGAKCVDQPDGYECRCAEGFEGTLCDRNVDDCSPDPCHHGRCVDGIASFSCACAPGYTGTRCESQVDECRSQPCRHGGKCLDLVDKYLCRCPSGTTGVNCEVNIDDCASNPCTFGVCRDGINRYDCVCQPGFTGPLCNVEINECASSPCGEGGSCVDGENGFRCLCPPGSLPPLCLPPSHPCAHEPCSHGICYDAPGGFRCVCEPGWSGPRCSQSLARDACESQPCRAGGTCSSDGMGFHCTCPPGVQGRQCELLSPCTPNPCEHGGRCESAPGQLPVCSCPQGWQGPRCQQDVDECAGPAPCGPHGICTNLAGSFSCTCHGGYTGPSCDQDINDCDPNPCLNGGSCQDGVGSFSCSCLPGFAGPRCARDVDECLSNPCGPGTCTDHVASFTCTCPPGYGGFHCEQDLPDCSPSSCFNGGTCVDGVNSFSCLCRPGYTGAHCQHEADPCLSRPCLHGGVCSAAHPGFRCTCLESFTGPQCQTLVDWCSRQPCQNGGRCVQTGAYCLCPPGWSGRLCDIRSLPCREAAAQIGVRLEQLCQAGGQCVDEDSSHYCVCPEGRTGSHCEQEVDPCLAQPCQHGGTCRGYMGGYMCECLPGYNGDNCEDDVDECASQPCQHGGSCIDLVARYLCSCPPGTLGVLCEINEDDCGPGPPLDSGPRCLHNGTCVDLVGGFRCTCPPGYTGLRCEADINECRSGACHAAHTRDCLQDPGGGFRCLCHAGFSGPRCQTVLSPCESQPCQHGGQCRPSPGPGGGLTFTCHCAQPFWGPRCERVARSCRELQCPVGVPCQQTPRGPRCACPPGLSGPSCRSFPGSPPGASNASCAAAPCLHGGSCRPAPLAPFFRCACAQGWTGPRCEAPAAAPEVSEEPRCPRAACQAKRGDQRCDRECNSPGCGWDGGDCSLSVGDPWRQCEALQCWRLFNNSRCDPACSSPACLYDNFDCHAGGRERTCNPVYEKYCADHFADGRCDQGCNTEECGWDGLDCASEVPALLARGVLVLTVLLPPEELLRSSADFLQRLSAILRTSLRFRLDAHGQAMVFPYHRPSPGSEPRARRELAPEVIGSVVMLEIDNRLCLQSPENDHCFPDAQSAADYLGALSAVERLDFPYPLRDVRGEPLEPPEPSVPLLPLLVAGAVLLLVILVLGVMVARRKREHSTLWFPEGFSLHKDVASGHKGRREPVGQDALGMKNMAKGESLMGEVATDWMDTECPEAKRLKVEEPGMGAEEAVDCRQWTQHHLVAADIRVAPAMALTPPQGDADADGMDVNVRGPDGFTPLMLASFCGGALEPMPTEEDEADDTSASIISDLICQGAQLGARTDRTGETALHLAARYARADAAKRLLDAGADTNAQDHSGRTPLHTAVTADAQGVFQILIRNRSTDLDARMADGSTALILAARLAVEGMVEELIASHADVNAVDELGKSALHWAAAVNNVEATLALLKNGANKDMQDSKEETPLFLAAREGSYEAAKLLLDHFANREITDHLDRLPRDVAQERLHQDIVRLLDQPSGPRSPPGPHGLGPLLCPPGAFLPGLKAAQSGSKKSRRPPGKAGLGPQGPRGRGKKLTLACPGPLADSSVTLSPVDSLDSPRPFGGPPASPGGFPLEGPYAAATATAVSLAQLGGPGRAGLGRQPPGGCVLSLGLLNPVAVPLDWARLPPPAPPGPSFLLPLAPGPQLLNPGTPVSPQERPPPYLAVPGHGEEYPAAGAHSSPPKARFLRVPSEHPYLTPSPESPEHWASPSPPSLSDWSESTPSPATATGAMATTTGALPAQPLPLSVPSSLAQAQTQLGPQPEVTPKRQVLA

[10] = small-molecule microarray binders of probe aEGFR, primary screen, biochemical, biotinylated probe, 635/667 nm fluorescence (AID 1097); settings: higher = more signal;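 also: probe is a biotinylated anti-EGFR antibody binding compounds printed on slides; score combines fluorescence near 667 nm and signal to noise of each spot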

SMILES	composite z-score [1]	z-score [2]	z-score [3]	z-score [4]	composite z-score [5]	z-score [6]	composite z-score [7]	composite z-score [8]	composite z-score [9]	composite z-score [10]
COCC1=C([C@H](O)CCc2ccccc2)[C@H](CO)[C@@H]2C(=O)N(Cc3ccccc3)C(=O)[C@@H]2C1	-0.197	0.226 (inactive)	-0.819 (inactive)	-0.177 (inactive)	-0.0602	1.38 (inactive)	-0.235	0.49	0.248	-0.0794
O=C1O[C@@H](c2ccccc2)[C@@H](c2ccccc2)N2[C@@H](c3ccc(O)cc3)[C@]3(C(=O)Nc4ccccc43)[C@@H](C(=O)N3CCCCCCC3)[C@H]12	1.54	0.964 (inactive)	0.295 (inactive)	1.9 (inactive)	4.32	0.271 (inactive)	1.54	0.589	0.896	1.13
COc1ccc([Si](C)(C)[C@@H]2[C@@H](CCO)O[C@]3(C(=O)N(Cc4ccccc4)c4ccc(N(C=O)c5ccccc5)cc43)[C@H]2C)cc1	1.28	0.697 (inactive)	1.56 (inactive)	7.37 (inactive)	1.33	0.329 (inactive)	-0.0479	0.0182	0.718	-0.189
NC(=O)NCC#Cc1ccc2c(c1)[C@]1(C(=O)N2)[C@H](C(=O)NC[C@H](O)c2ccccc2)[C@H]2C(=O)O[C@H](c3ccccc3)[C@H](c3ccccc3)N2[C@@H]1c1ccccc1OCCO	1.53	1.41 (inactive)	-0.133 (inactive)	2.44 (inactive)	2.35	2.02 (inactive)	-0.186	0.307	0.927	-0.167
C[C@]1(C(=O)NCC(F)(F)F)c2ccccc2C(=O)N(Cc2cc(F)cc(C(F)(F)F)c2)[C@H]1c1ccc(CO)cc1	1.38	0.49 (inactive)	-0.936 (inactive)	-0.563 (inactive)	2.67	-0.951 (inactive)	0.341	-0.16	-0.255	0.52
CC(C)N1C(=O)c2ccccc2[C@](C)(C(=O)NC2CC2)[C@@H]1c1ccc(CO)cc1	1.49	-0.0975 (inactive)	0.193 (inactive)	-0.699 (inactive)	2.66	0.738 (inactive)	-0.14	0.614	0.764	-0.081
C=C(/C(=C/C[C@@H](OC(C)=O)c1ccc(CO)o1)c1cnc2ccccc2c1)C(C)C	1.55	1.2 (inactive)	-0.767 (inactive)	0.375 (inactive)	1.86	1.27 (inactive)	-0.11	1.08	1.07	0.0367
O=C1O[C@@H](c2ccccc2)[C@@H](c2ccccc2)N2[C@@H](c3ccccc3OCCO)[C@]3(C(=O)Nc4ccc(C#CC5(O)CCCCCC5)cc43)[C@@H](C(=O)NC[C@H](O)c3ccccc3)[C@H]12	1.55	1.77 (inactive)	1.16 (inactive)	4.86 (inactive)	3.08	-0.371 (inactive)	0.161	1.69	1.05	0.146
CCOC(=O)C[C@H]1[C@H](OC(=O)c2ccc(C(=O)c3ccccc3)cc2)[C@@H](NC(=O)c2ccc3ccccc3n2)c2cc(OCCCO)ccc2N1C(=O)c1ccc2ccccc2n1	0.424	0.179 (inactive)	0.0242 (inactive)	0.418 (inactive)	1.34	1.12 (inactive)	0.109	0.192	0.486	0.0746
COc1ccc([Si](C)(C)[C@H]2[C@H](CC(=O)N3CCC[C@H]3CO)O[C@@]3(C(=O)N(Cc4cccc(N5CCC5=O)c4)c4ccccc43)[C@@H]2C)cc1	1.55	-0.795 (inactive)	0.289 (inactive)	-0.743 (inactive)	2.6	1.24 (inactive)	0.226	1	1.13	0.133
CN1C(=O)C2C=CC(C(O)C(C)(C)C)N(Nc3ccccc3)C2C1=O (stereo not given)	-0.316	0.392 (inactive)	1 (inactive)	0.949 (inactive)	3.16	-0.971 (inactive)	-0.266	-0.611	-0.784	-0.19
C=C(COC)C(=O)CC[C@@H](OC(=O)c1ccccc1-c1ccccc1C(=O)O)c1ccc(CO)o1	1.38	-24.5 (active)	-20.5 (active)	-4.45 (inactive)	2.4	-0.177 (inactive)	-0.215	1.63	0.314	-0.0512
O=C1C[C@@](C(=O)O)(c2ccc([N+](=O)[O-])cc2)[C@@H](c2ccc(CO)cc2I)N1CC12CC3CC(CC(C3)C1)C2	1.47	-0.12 (inactive)	-3.03 (inactive)	5.6 (inactive)	2.79	0.177 (inactive)	-0.0096	0.0251	1.06	-0.0056
CN(C)CCCCCCNC(=O)[C@@H]1C[C@@H]2C(=O)NCC(=O)N2[C@@H]1c1cccc(OCCO)c1	1.53	0.116 (inactive)	-0.192 (inactive)	0.191 (inactive)	3.07	0.121 (inactive)	0.164	1.17	1.03	0.0225
COc1ccc([Si](C)(C)[C@H]2[C@H](CC(=O)N(CCO)Cc3ccccc3)O[C@@]3(C(=O)N(Cc4cccc(N5C(=O)c6cccc7cccc5c67)c4)c4ccccc43)[C@@H]2C)cc1	1.19	-1.64 (inactive)	-0.897 (inactive)	2.79 (inactive)	1.72	1.02 (inactive)	-0.0158	0.315	0.228	-0.378
COC(=O)c1c2oc(c1C(=O)OC)C(=O)N[C@H](Cc1ccccc1)Cn1nncc1C1(CCCCC1)NC(=O)N[C@H](CO)CC2	0.702	0.776 (inactive)	0.414 (inactive)	-0.178 (inactive)	1.03	1.17 (inactive)	-0.205	0.311	0.17	-0.115
NC(=O)[C@@]1(CCS(=O)(=O)c2ccccc2)N=C(c2ccc(OCCCO)cc2)O[C@H]1c1ccccc1	1.54	-0.0366 (inactive)	-1.58 (inactive)	-0.918 (inactive)	3.6	0.515 (inactive)	-0.046	-0.316	0.667	-0.0703
COC(=O)[C@@]1(Cc2ccc(OC)cc2)[C@H]2c3cc(C(=O)N4CCCC4)n(CCN4CCOCC4)c3C[C@H]2CN1C(=O)c1ccccc1	0.57	-0.674 (inactive)	1.15 (inactive)	-1.32 (inactive)	3.66	-0.22 (inactive)	1.73	0.398	0.937	1.23
C=CCC(OC(C)=O)[C@@H]1[C@@H](N(Cc2ccc(-c3cccc(C(F)(F)F)c3)o2)C(=O)Cc2ccc(OC)cc2)c2cc(OCCCO)ccc2N1C(=O)Cc1ccc(OC)cc1 (stereo not given in full)	-0.0091	-0.816 (inactive)	-0.566 (inactive)	-0.918 (inactive)	-0.106	1.48 (inactive)	-0.107	-0.239	-0.869	-0.178
COC(=O)[C@@]1(Cc2ccccc2)[C@H]2c3cc(C(=O)N(C)C)n(Cc4ccccc4)c3C[C@H]2CN1C(=O)c1ccccc1	-0.361	0.84 (inactive)	1.74 (inactive)	1.51 (inactive)	2.59	-0.813 (inactive)	0.434	0.018	0.85	0.291
Cc1ccc(S[C@]2(C(=O)NCCCN(C)C)CC(=O)N(Cc3ccccc3)[C@@H]2c2ccc(CO)cc2)cc1	1.25	-0.933 (inactive)	-1.18 (inactive)	-1.03 (inactive)	2.01	-0.0465 (inactive)	0.555	-0.511	-0.631	-0.152
C=C(COC)/C(=C/C[C@H](OC(C)=O)c1ccccc1OCCO)c1cnc2ccccc2c1	0.826	-0.837 (inactive)	0.14 (inactive)	1.29 (inactive)	1.76	0.223 (inactive)	-0.171	0.556	0.76	0.436
CC(=O)NCCCC[C@@H]1NC(=O)[C@@H]2C[C@H](C(=O)NCCCCCC[N+](C)(C)C)[C@H](c3cccc(OCCO)c3)N2C1=O	1.54	0.801 (inactive)	0.385 (inactive)	1.1 (inactive)	2.46	-0.104 (inactive)	0.0283	1.03	1.02	-0.115
[N-]=[N+]=Nc1ccccc1[C@@H]1OC(c2ccc(OCCCO)cc2)=N[C@]1(CCS(=O)(=O)c1ccccc1)C(=O)O	1.56	1.57 (inactive)	-3.97 (inactive)	-1.63 (inactive)	3.39	0.777 (inactive)	-0.013	0.61	1.01	0.172
COCCOC(=O)N1C(=O)[C@@]2(c3cc(C#CCC(C(=O)OC)C(=O)OC)ccc31)[C@H](c1ccccc1OCCO)N1[C@H](c3ccccc3)[C@H](c3ccccc3)OC(=O)[C@H]1[C@@H]2C(=O)Nc1nc2ccccc2s1	1.5	-1.03 (inactive)	-0.573 (inactive)	1.95 (inactive)	2.22	4.28 (inactive)	0.0416	1.05	1.05	0.0632
CO[C@H]1O[C@H](CO)[C@@H](OC(=O)Nc2ccc3c(c2)OCO3)[C@H](OC(=O)Nc2ccc3c(c2)OCO3)[C@H]1OC(=O)Nc1ccc2c(c1)OCO2	1.54	1.68 (inactive)	0.861 (inactive)	3.19 (inactive)	3.5	0.922 (inactive)	0.151	0.816	1.03	-0.0455
C=CCOC(=O)[C@@H]1[C@H]2C(=O)O[C@H](c3ccccc3)[C@H](c3ccccc3)N2[C@H](c2ccc(OCCOC(=O)[C@H]3C[C@H]4C(=O)N[C@@H](CCCC[N+](C)(C)C)C(=O)N4[C@H]3c3cccc(OCCO)c3)cc2)[C@@]12C(=O)Nc1ccc(I)cc12	1.59	0.904 (inactive)	1.04 (inactive)	4.48 (inactive)	2.34	0.254 (inactive)	0.0631	1.45	1.13	0.0527
C[N+](C)(C)CCCCNC(=O)[C@H]1C[C@H]2C(=O)N3CCC[C@H]3C(=O)N2[C@H]1c1ccc(O)cc1	1.54	0.0531 (inactive)	0.0211 (inactive)	-1.41 (inactive)	2.14	-0.0773 (inactive)	-0.101	1.85	1.04	0.124
